# According to PubChem BioAssay (NCATS):
# Records with an inconclusive call do not appear. Entries that show only a call come without a potency. Unmarked numbers belong to inactive results. The source made the active and inactive calls. The call rests on the fitted dose curve; in most records, active means well fitted curve in the direction sought with a large enough effect; inconclusive means small, poorly fitted or top-dose-only effect, or another doubt; inactive means no such curve, though single readings can be large; an effect the other way counts as inactive or inconclusive.
# Assays:
# [1] = qHTS of pediatric cancer cell lines to identify multiple opportunities for drug repurposing: Primary screen for BT-12 cells (AID 1347101); further: nearly all actives have a fitted effect of over 25% in size; further: potency means the concentration at half of the fitted maximal effect
# Method in brief: (§1)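 Cells (500-1,000/well) rested 5 h, then received compounds for 48 h; metabolically active cells were measured by CellTiter-Glo luminescence. Final concentrations spanned up to 46 µM (MIPE, 11-point) or 0.59 nM-46 µM (NPC, 8-point) in primary screens, 11-point in follow-ups.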
# [2] = qHTS of pediatric cancer cell lines to identify multiple opportunities for drug repurposing: Primary screen for Rh18 cells (AID 1347102); further: nearly all actives have a fitted effect of over 65% in size; further: potency means the concentration at half of the fitted maximal effect
# Method in brief: (§2)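 Cells (500-1,000/well) in growth media were settled 5 h at 37 degrees C, then given compounds for 48 h. Viability was read as CellTiter-Glo luminescence. Primary runs used MIPE at 11 points (0.78 nM-46 µM) and NPC at 8 points (0.59 nM-46 µM); follow-ups used 11 points.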
# [3] = qHTS of pediatric cancer cell lines to identify multiple opportunities for drug repurposing: Primary screen for OHS-50 cells (AID 1347103); further: nearly all actives have a fitted effect of over 40% in size; further: potency means the concentration at half of the fitted maximal effect
# Method in brief: as §1
# [4] = qHTS of pediatric cancer cell lines to identify multiple opportunities for drug repurposing: Primary screen for MG 63 (6-TG R) cells (AID 1347105); further: nearly all actives have a fitted effect of over 50% in size; further: potency means the concentration at half of the fitted maximal effect
# Method in brief: (§3)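 CRCs from 8- or 11-point titrations (lowest final 0.59 nM NPC, 0.78 nM MIPE). Cell viability: CellTiter-Glo after 48 h incubation, 15 min room-temperature development, luminescence imaging.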
# [5] = qHTS of pediatric cancer cell lines to identify multiple opportunities for drug repurposing: Primary screen for control Hh wild type fibroblast cells (AID 1347106); further: nearly all actives have a fitted effect of over 55% in size; further: potency means the concentration at half of the fitted maximal effect
# Method in brief: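 Viability after 48 h compound treatment at 37C, 500-1,000 cells/well, read as ATP luminescence with CellTiter-Glo. Primary screens used 11-point (MIPE, 0.78 nM-46 µM) or 8-point (NPC, 0.59 nM-46 µM) final concentrations; follow-up screens used 11-point dilutions.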
# [6] = qHTS of pediatric cancer cell lines to identify multiple opportunities for drug repurposing: Primary screen for Rh30 cells (AID 1347107); further: nearly all actives have a fitted effect of over 75% in size; further: potency means the concentration at half of the fitted maximal effect
# Method in brief: as §2
# [7] = qHTS of pediatric cancer cell lines to identify multiple opportunities for drug repurposing: Primary screen for Rh41 cells (AID 1347108); further: nearly all actives have a fitted effect of over 70% in size; further: potency means the concentration at half of the fitted maximal effect
# Method in brief: as §3
# [8] = qHTS of pediatric cancer cell lines to identify multiple opportunities for drug repurposing: Confirmatory screen for A673 cells (AID 1347110); details: A673 Ewing sarcoma cell viability;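 further: potency means the concentration at half of the fitted maximal effect; cells exposed to compound for 48 h before the viability read; nearly all actives have a fitted effect of over 65% in size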
# Method in brief: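 Concentration-response curves came straight from titrations: 11 points (0.78 nM to 46 µM) for MIPE and several concentrations (0.59 nM to 46 µM) for NPC in primary, 11 points in follow-up. Readout: ATP luminescence at 48 h.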
# [9] = qHTS of pediatric cancer cell lines to identify multiple opportunities for drug repurposing: Confirmatory screen for SK-N-MC cells (AID 1347111); details: SK-N-MC cell viability;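 further: potency means the concentration at half of the fitted maximal effect; cells exposed to compound for 48 h before the readout; nearly all actives have a fitted effect of over 70% in size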
# Method in brief: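 Metabolically active cells were quantified by ATP-dependent luminescence (CellTiter-Glo, 15 min at room temperature) following 48 h treatment. Cells had been plated at 500-1,000 per well and settled for 5 h beforehand.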
# [10] = qHTS of pediatric cancer cell lines to identify multiple opportunities for drug repurposing: Confirmatory screen for BT-12 cells (AID 1347112); further: potency means the concentration at half of the fitted maximal effect; nearly all actives have a fitted effect of over 55% in size
# Method in brief: as §2
# [11] = qHTS of pediatric cancer cell lines to identify multiple opportunities for drug repurposing: Confirmatory screen for DAOY cells (AID 1347114); further: potency means the concentration at half of the fitted maximal effect; nearly all actives have a fitted effect of over 65% in size
# Method in brief: (§4)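 Viability measured as metabolically active cells via CellTiter-Glo luminescence following 48 hours of compound exposure, 11-point dilutions in confirmatory testing. 500-1,000 cells/well plated 5 hours before dosing; controls were DMSO and 2.3 µM bortezomib.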
# [12] = qHTS of pediatric cancer cell lines to identify multiple opportunities for drug repurposing: Confirmatory screen for NB-EBc1 cells (AID 1347115);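 further: potency means the concentration at half of the fitted maximal effect; cells exposed to compound for 48 h before the viability read; nearly all actives have a fitted effect of over 45% in size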
# Method in brief: as §2
# [13] = qHTS of pediatric cancer cell lines to identify multiple opportunities for drug repurposing: Confirmatory screen for SJ-GBM2 cells (AID 1347116); further: potency means the concentration at half of the fitted maximal effect; nearly all actives have a fitted effect of over 60% in size
# Method in brief: as §4
# [14] = qHTS of pediatric cancer cell lines to identify multiple opportunities for drug repurposing: Confirmatory screen for BT-37 cells (AID 1347117); details: BT-37 pediatric cancer cells, viability; further: potency means the concentration at half of the fitted maximal effect; nearly all actives have a fitted effect of over 55% in size
# Method in brief: as §2
# [15] = qHTS of pediatric cancer cell lines to identify multiple opportunities for drug repurposing: Confirmatory screen for TC32 cells (AID 1347118); details: TC32 Ewing sarcoma cells viability qHTS;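 further: potency means the concentration at half of the fitted maximal effect; cells exposed to compound for 48 h before the read; nearly all actives have a fitted effect of over 65% in size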
# Method in brief: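 qHTS, TC32, 48 h drug treatment, CellTiter-Glo luminescence as a proxy for metabolically active cells; primary top concentration 46 µM (MIPE 11-pt, NPC 8-pt); confirmatory 11-pt.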
# [16] = qHTS of pediatric cancer cell lines to identify multiple opportunities for drug repurposing: Confirmatory screen for MG 63 (6-TG R) cells (AID 1347119); further: potency means the concentration at half of the fitted maximal effect; nearly all actives have a fitted effect of over 55% in size
# Method in brief: as §2
# [17] = qHTS of pediatric cancer cell lines to identify multiple opportunities for drug repurposing: Confirmatory screen for control Hh wild type fibroblast cells (AID 1347121); further: nearly all actives have a fitted effect of over 70% in size; further: potency means the concentration at half of the fitted maximal effect
# Method in brief: as §2
# [18] = qHTS of pediatric cancer cell lines to identify multiple opportunities for drug repurposing: Confirmatory screen for NB1643 cells (AID 1347109); further: potency means the concentration at half of the fitted maximal effect; nearly all actives have a fitted effect of over 45% in size
# Method in brief: as §2
# [19] = qHTS of pediatric cancer cell lines to identify multiple opportunities for drug repurposing: Confirmatory screen for LAN-5 cells (AID 1347113)
# Method in brief: as §2
# [20] = qHTS of pediatric cancer cell lines to identify multiple opportunities for drug repurposing: Primary screen for RD cells (AID 1347104); further: nearly all actives have a fitted effect of over 55% in size
# Method in brief: as §3
smiles,measurement,setting,value
CC(=O)SCC(CC(=O)c1ccc(C)cc1)C(=O)O (stereo unspecified),Potency,[1],inactive
same,Potency,[2],inactive
same,Potency,[3],inactive
same,Potency,[4],inactive
same,Potency,[5],inactive
same,Potency,[6],inactive
same,Potency,[7],inactive
CCCCCCCCCCCC(=O)[O][Sn]([CH2]CCC)([CH2]CCC)[O]C(=O)CCCCCCCCCCC,Potency,[1],inactive
same,Potency,[2],inactive
same,Potency,[3],inactive
same,Potency,[4],inactive
same,Potency,[5],inactive
same,Potency,[6],inactive
same,Potency,[7],inactive
CN1CC(=O)N/C1=N/C(=O)Nc1cccc(Cl)c1,Potency,[1],inactive
same,Potency,[2],inactive
same,Potency,[3],inactive
same,Potency,[4],inactive
same,Potency,[5],inactive
same,Potency,[6],inactive
same,Potency,[7],inactive
Nc1ccc(C(=O)O)c(O)c1,Potency,[1],inactive
same,Potency,[2],inactive
same,Potency,[3],inactive
same,Potency,[4],inactive
same,Potency,[5],inactive
same,Potency,[6],inactive
same,Potency,[7],inactive
COc1ccnc2c1CCCCC2S(=O)c1nc2ccccc2[nH]1 (stereo unspecified),Potency,[1],inactive
same,Potency,[2],inactive
same,Potency,[3],inactive
same,Potency,[4],inactive
same,Potency,[5],inactive
same,Potency,[6],inactive
same,Potency,[7],inactive
CC(C(=O)O)c1ccc2c(c1)[nH]c1ccc(Cl)cc12 (stereo unspecified),Potency,[1],inactive
same,Potency,[2],inactive
same,Potency,[3],inactive
same,Potency,[4],inactive
same,Potency,[5],inactive
same,Potency,[6],inactive
same,Potency,[7],inactive
COc1cccc2c1C(=O)c1c(O)c3c(c(O)c1C2=O)C[C@@](O)(C(=O)CO)C[C@@H]3O[C@H]1C[C@H](N)[C@H](O[C@@H]2CCCCO2)[C@H](C)O1,Potency,[1],1550 nM (active)
same,Potency,[2],15000 nM (active)
same,Potency,[3],777 nM (active)
same,Potency,[4],841 nM (active)
same,Potency,[7],8410 nM (active)
same,Potency,[8],3290 nM (active)
same,Potency,[9],1650 nM (active)
same,Potency,[10],13100 nM (active)
same,Potency,[11],11700 nM (active)
same,Potency,[12],3290 nM (active)
same,Potency,[13],14700 nM (active)
same,Potency,[14],1170 nM (active)
same,Potency,[15],465 nM (active)
O=C(Nc1ccc(C(=O)O)c(O)c1)c1ccccc1,Potency,[1],inactive
same,Potency,[2],inactive
same,Potency,[3],inactive
same,Potency,[4],inactive
same,Potency,[5],inactive
same,Potency,[6],inactive
same,Potency,[7],inactive
CC(C(=O)O)c1ccc(C(=O)c2cccs2)cc1 (stereo unspecified),Potency,[1],inactive
same,Potency,[2],inactive
same,Potency,[3],inactive
same,Potency,[4],inactive
same,Potency,[5],inactive
same,Potency,[6],inactive
same,Potency,[7],inactive
C[N+]1(C)[C@@H]2CC(OC(=O)[C@H](CO)c3ccccc3)C[C@H]1[C@@H]1O[C@@H]12 (stereo partly specified),Potency,[1],inactive
same,Potency,[2],inactive
same,Potency,[3],inactive
same,Potency,[4],inactive
same,Potency,[5],inactive
same,Potency,[6],inactive
same,Potency,[7],inactive
CCCCC1C(=O)N(c2ccccc2)N(c2ccc(O)cc2)C1=O (stereo unspecified),Potency,[1],5500 nM (active)
same,Potency,[2],8410 nM (active)
same,Potency,[3],11000 nM (active)
same,Potency,[4],21100 nM (active)
same,Potency,[5],inactive
same,Potency,[7],5960 nM (active)
COC(=O)Nc1nc2ccc(C(=O)C3CC3)cc2[nH]1,Potency,[1],2190 nM (active)
same,Potency,[2],inactive
same,Potency,[3],1100 nM (active)
same,Potency,[5],inactive
same,Potency,[6],inactive
same,Potency,[8],1310 nM (active)
same,Potency,[9],1040 nM (active)
same,Potency,[10],16500 nM (active)
same,Potency,[14],2330 nM (active)
same,Potency,[15],1170 nM (active)
same,Potency,[16],1470 nM (active)
same,Potency,[17],inactive
N=C(N)N,Potency,[1],inactive
same,Potency,[2],inactive
same,Potency,[3],inactive
same,Potency,[4],inactive
same,Potency,[5],inactive
same,Potency,[6],inactive
same,Potency,[7],inactive
Cc1ccc(O)c(-n2nc3ccccc3n2)c1,Potency,[1],inactive
same,Potency,[2],inactive
same,Potency,[3],inactive
same,Potency,[4],inactive
same,Potency,[5],inactive
same,Potency,[6],inactive
same,Potency,[7],inactive
Cc1c(Nc2ncccc2C(=O)O)cccc1C(F)(F)F,Potency,[1],inactive
same,Potency,[2],inactive
same,Potency,[3],inactive
same,Potency,[5],inactive
same,Potency,[6],inactive
same,Potency,[7],inactive
CN(C)c1ccc(C(=C2C=CC(=[N+](C)C)C=C2)c2ccccc2)cc1,Potency,[1],174 nM (active)
same,Potency,[2],75 nM (active)
same,Potency,[3],34.7 nM (active)
same,Potency,[4],106 nM (active)
same,Potency,[5],23700 nM (active)
same,Potency,[6],473 nM (active)
same,Potency,[7],94.4 nM (active)
same,Potency,[18],657 nM (active)
same,Potency,[8],293 nM (active)
same,Potency,[9],369 nM (active)
same,Potency,[10],1850 nM (active)
same,Potency,[19],737 nM (active)
same,Potency,[11],657 nM (active)
same,Potency,[12],827 nM (active)
same,Potency,[13],1310 nM (active)
same,Potency,[14],657 nM (active)
same,Potency,[15],261 nM (active)
same,Potency,[16],208 nM (active)
same,Potency,[17],737 nM (active)
CNC(=O)c1c(I)c(NC(=O)CCCCC(=O)Nc2c(I)c(C(=O)O)c(I)c(C(=O)NC)c2I)c(I)c(C(=O)O)c1I,Potency,[1],inactive
same,Potency,[2],inactive
same,Potency,[3],inactive
same,Potency,[4],inactive
same,Potency,[5],inactive
same,Potency,[6],inactive
same,Potency,[7],inactive
CC(C(=O)O)c1ccc(C(=O)c2ccccc2)s1 (stereo unspecified),Potency,[1],inactive
same,Potency,[2],inactive
same,Potency,[3],inactive
same,Potency,[5],inactive
same,Potency,[6],inactive
same,Potency,[7],inactive
CN(C)CCn1nnnc1SCC1=C(C(=O)O)N2C(=O)[C@@H](NC(=O)Cc3csc(N)n3)[C@H]2SC1,Potency,[1],inactive
same,Potency,[2],inactive
same,Potency,[3],inactive
same,Potency,[4],inactive
same,Potency,[5],inactive
same,Potency,[6],inactive
same,Potency,[7],inactive
Cc1cc(O)c2ccccc2c1O,Potency,[4],26600 nM (active)
same,Potency,[5],inactive
Clc1ccccc1-c1nc(-c2ccncc2)no1,Potency,[2],inactive
same,Potency,[20],inactive
same,Potency,[4],inactive
same,Potency,[5],inactive
same,Potency,[6],inactive
same,Potency,[7],inactive
